Measurements from PubChem BioAssay (NCATS).
Results filed as inconclusive are left out. Values without a mark were called inactive. Activity calls are given as the source filed them. The call rests on the fitted dose curve; in most records, active means well fitted cell-killing curve with a large enough effect; inconclusive means small, poorly fitted or top-dose-only effect; inactive means no such curve, though single readings can be large or run the other way.

Test: Cell Viability - LYMP2-001 (AID 921); further: nearly all actives have a fitted effect of over 70% in size;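 on activity change, negative = cytotoxic: 0% = DMSO only and full inhibition = tetraoctylammonium bromide control wells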
Details: LYMP2-001 lymphoblastoid cell viability; series mostly up to 92.2 µM; activity change, negative = cytotoxic: at the top concentration
From the text: NIH Chemical Genomics Center [NCGC]
NIH Molecular Libraries Screening Centers Network [MLSCN]
National Institutes of Environmental Health Sciences [NIEHS]
National Toxicology Program [NTP]
We have developed a 1536-well cell-based assay for quantitative high throughput screening (qHTS) against a number of cell lines to determine in vitro cytotoxicity of small molecules. This particular assay uses a human lymphoblastoid cell line (LYMP2-001) purchased from Coriell Institute for Medical Research.
NCGC Assay Protocol Summary:
The CellTiter-Glo luminescent cell viability assay (Promega) is a homogeneous method to measure the number of viable cells in culture. The end point readout of this assay is based on quantitation of intracellular ATP, an indicator of metabolic activity, using the luciferase reaction. Luciferase catalyzes the oxidation of beetle Luciferin to oxyluciferin and light in the presence of ATP. The luminescent signal is proportional to amount of ATP present.
Using the CellTiter-Glo luminescent cell viability assay, the amount of cellular ATP was measured in the lymphoblastoid cell line with complete culture medium following compound treatment for 24 hours. The assay was performed in opaque white Kalypsys 1536-well plates. In the screen, tetraoctylammonium bromide was used as positive control. Library compounds were measured for their ability to cause acute toxicity in the cell line, as reflected by a decrease in intracellular ATP levels, in a concentration-dependent manner. […] AC50 values were determined from concentration-response data modeled with the standard Hill equation.
qHTS protocol for CellTiter Glo lymphoblastoid cellular assay
[Step] [Parameter] [Value] [Description]
1. Reagent; 5 uL; 2500 lymphoblastoid cells/well
2. Time; 5 hr; 37 C incubation
4. Controls; 23 nL; Tetraoctylammonium bromide 6.4pM to 92 uM
5. Time; 24 hr; 37 C incubation
6. Reagent; 5 uL; CellTiter Glo reagent
7. Time; 30 min; Room Temperature
8. Detection; Luminescence; Viewlux plate reader
Keywords: cell viability, cytotoxicity, lymphoblastoid cell line, luminescence, NTPHTS, NTPHTS_NCGC, NIEHS, DSSTox, MLSMR, MLSCN, NIH Roadmap, qHTS, NCGC
Potency means the concentration at half of the fitted maximal effect.

Compound | Potency | activity change, negative = cytotoxic
CC(O)CO (centres undefined) | inactive | –
O=S(=O)(O)O | inactive | –
CCOc1ccc2c(c1)C(C)=CC(C)(C)N2 | – | -23.7%
Nc1ccn([C@H]2CS[C@@H](CO)O2)c(=O)n1 | – | -29.3%
IC(I)I | – | -8.37%
CC1=C2[C@@H]([C@H](C)CC[C@H]2/C=C(\C)C(=O)O)[C@H](O)C1 | – | -15.2%
CCCCCCCC(=O)O | – | -15.2%
CCCCC/C=C\C/C=C\CCCCCCCC(=O)O | – | -8.46%
O=CCCCC=O | 15.8 µM (active) | –
O=C(O)CCC(=O)C(=O)O | – | -5.32%
CC(C)=O | – | -8.68%
Cc1ccccc1 | inactive | –
CCCCCCCC/C=C\CCCCCCCC(=O)O | – | 7.24%
CCOC(C)=O | – | -10.5%
